According to ChEMBL document CHEMBL4513216, “Probing the Open Global Health Chemical Diversity Library for Multistage-Active Starting Points for Next-Generation Antimalarials” (ACS Infect Dis, 2020):
Hit rate of the full screen: of about 68,000 compounds, about 2,700 (4%) showed an effect of 50% or more. The sample as a whole holds a higher share of strong results than the screen did.

test system: Plasmodium berghei; assay: Screen against P. berghei liver stage (PbLuc), transformed with Luciferase, at 2uM; type: functional, HepG2; settings: tested at 2 uM

SMILES | INHIBITION [%]
Cc1nc(C(=O)N2CCN(C(C)c3ccccc3F)CC2)cs1 (centres undefined) | 19.06
O=C(C1CCC1)N1CCC2(CCNCC2)C1 | 2.94
Cn1cc(CNCCNc2ncc(Cl)cc2Cl)cn1 | -12.84
Cc1cc(NCC2CCCO2)cc(=O)n1C (centres undefined) | -0.15
COCCC1COC2(CCN(C(=O)c3ccccc3)CC2)C1 (centres undefined) | -40.63
COc1ccccc1-n1cc(C(=O)NCCCn2ccnn2)cn1 | 32.73
CCc1ccsc1C(=O)N1CCN(CC(O)CC)CC1 (centres undefined) | 56.67
Cc1cc(C)nc(NCCC(=O)NCCn2ccc3ccccc32)n1 | 50.94
CC(CNC(=O)N1CCN(c2ncccn2)CC1)Cc1cccs1 (centres undefined) | 5.82
Cc1ccccc1N1CCCN(C(=O)CCc2ccncc2)CC1 | 1.42
CC(=O)Nc1cccc(OCCNC(=O)N(C)Cc2ccncc2)c1 | -44.49
Cc1nc(C)n(CC2CN(Cc3ccccc3OC(C)C)CCO2)n1 (centres undefined) | -3.06
O=C(N1CCCC1)N1CCC2(CC1)C(=O)N(CC1CC1)c1ccccc12 | 31.5
Cc1csc(N2CCN(C(=O)NCCNc3ncccn3)CC2)n1 | -10.6
N#Cc1ccc(OCC(O)CN2CCN(c3nccs3)CC2)cc1 (centres undefined) | 2.2
O=C([C@@H]1COC[C@H]2CN(C3CCOCC3)C[C@H]21)N1CCCCO1 | 59.77
CCN(CC)CCCC(C)NC(=O)c1ccccc1-n1cccn1 (centres undefined) | 19.33
Cn1cc(CN2CC[C@@H]3[C@@H](CCC(=O)N3CCc3c[nH]cn3)C2)cn1 | -21.16
CCN(CC1CN(CC2CCC2)CCO1)c1cccnn1 (centres undefined) | 47.61
O=C(NCC(=O)N1CCc2ccccc2C1)c1cnccn1 | 23.94
Cc1nnc(CN(C)Cc2ccc(C(=O)Nc3sccc3C#N)cc2)o1 | 33.9
COc1cc(C)nc(N2CCN(C(=O)COCC(F)(F)F)CC2)n1 | 51.21
O=C(CN1C=Nc2ccccc2S1(=O)=O)NC1CCCCC1 | -4.97
CC(C)n1nc2c(cc1=O)CN(CCOc1ccc(C#N)cc1)CC2 | 9.8
CC(C)NC(=O)CNC(=O)C12CCC(=O)N1c1cc(Cl)ccc1S2 (centres undefined) | 62.51
CCC1=NN2C(=N)C(=Cc3cccn3-c3ccc(Cl)cc3)C(=O)N=C2S1 | -3.11
C[C@@H]1C[C@H]2CN(C(=O)C3=CCCCC3)C[C@H]2O1 | 28.2

SMILES | INHIBITION [%]
CCCOc1ccc(CNC2CCCc3c2cnn3CC)cc1OC (centres undefined) | 33.01
CNC(=O)CN1CCOCC2(C1)CN(C(=O)CC(C)C)CCO2 (centres undefined) | -1.18
Cc1nc(-c2ccsc2)ccc1C(=O)NC(C)CN1CCOCC1 (centres undefined) | 50.75
CO[C@@H]1CCN(S(=O)(=O)c2cn(C)cn2)[C@H]1Cc1ccccc1 | 4.38
COCC1CN(c2ccc3c(Cl)ccnc3c2F)CCO1 (centres undefined) | -90.94
Cc1nc([C@H]2C[C@@H]3CCN(Cc4scnc4C)C[C@H]3O2)no1 | 40.64
Cc1ncccc1-c1cc2cccnc2n1CCCNC(=O)C(C)(C)C | 24.98
CCC[C@H]1CN(C(=O)CCn2ccccc2=O)C[C@@H]1NS(C)(=O)=O | 25.9
CCN1CCN(c2ccc(CNC(=O)c3ccc(Cl)o3)cn2)CC1 | 66.93
Cc1nc(C2CCCN2C(=O)Cc2cccc(F)c2)nc(O)c1C (centres undefined) | 27.81
Cc1nc(CC(=O)N2CCc3nc(-c4cnccn4)nc(O)c3C2)cs1 | 34.9
O=C(NCC1CCS(=O)(=O)C1)c1ccco1 (centres undefined) | 69.48
O=C(CCc1c[nH]cn1)N1CC[C@@H](c2ccc3ccccc3c2)[C@H](O)C1 | 43.1
Cn1ncc2c1C(COCC1CC1)CN(C(=O)Cc1ccsc1)C2 (centres undefined) | 22.16
CCOCC(O)CN1CCN(C(=O)c2cnc3n[nH]c(C)c3c2)CC1 (centres undefined) | 21.89
CCn1ccnc1CN1CCN(c2ncnc3ccsc23)CC1C (centres undefined) | -115.54
COc1cc(C2(C(=O)N3CCN(CC(C)O)CC3)CC2)ccc1C (centres undefined) | -71.2
COc1ccc(CC(=O)N2CCCCC2Cn2cccn2)cc1OC (centres undefined) | -40.17
CCN1CCN(c2ccc(CNC(=O)c3cc(C)on3)cn2)CC1 | 23.24
Cc1cnc(CN(Cc2ccc(C#N)cc2F)C2CCN(C)C2)o1 (centres undefined) | 60.84
CO[C@H]1CCN(Cc2cccs2)[C@@H]2CN(Cc3ccncc3)C[C@H]12 | -4.92
CCc1noc(C)c1-c1nc(Cc2cccs2)nn1C1CCN(C)CC1 | 64.9
CCN(CC)c1nc(Nc2cccc(C(C)O)c2)nc2ccccc12 (centres undefined) | 6.9
N#Cc1c(F)cccc1Nc1cnn(CC(N)=O)c1 | -58.5
COCCCN1CCc2cncnc2C1 | -12.48
Cc1cnc(CN2CCOC(CNc3cccnn3)C2)cn1 (centres undefined) | 18.31
CC(C)NC(=O)N1CCN(CC2CC2)CC2(CC(=O)N(C)C2)C1 (centres undefined) | 49.9
